Screening results: PubChem BioAssay, several laboratories
ABHD5 PLIN5 PPI: inhibitors of human ABHD5-perilipin-5 interaction | Q00G26+Q8WTS1 | Split G. princeps luciferase complementation, luminescence, 4 h | inhibition, % at 4 µM | hit rate 0.78% among 360,000;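 active means inhibition above the mean inhibition across every tested compound plus 3 SD, cut at about 22% in these data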
TLR9-MyD88 block: TLR9-MyD88 interaction inhibition; hit rate 0.21% among 340,000; AID 504734; CHO BLA complementation TLR9-MyD88, CCF4 FRET ratio; Q9NR96+Q99836; inhibition, % at 4.98 µM;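 active means inhibition above the mean over all tested compounds plus 3 SD, cut at about 21% in these data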
Target sequence (Q99836 whole entry, looked up): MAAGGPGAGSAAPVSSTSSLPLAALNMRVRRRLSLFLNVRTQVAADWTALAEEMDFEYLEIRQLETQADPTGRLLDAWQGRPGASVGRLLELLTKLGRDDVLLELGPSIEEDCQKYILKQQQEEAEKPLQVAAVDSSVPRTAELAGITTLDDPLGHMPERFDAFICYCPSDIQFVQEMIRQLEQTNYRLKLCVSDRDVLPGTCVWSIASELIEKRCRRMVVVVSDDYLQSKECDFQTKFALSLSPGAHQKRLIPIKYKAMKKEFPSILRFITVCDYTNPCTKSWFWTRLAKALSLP
Target sequence (Q9NR96 whole entry, looked up): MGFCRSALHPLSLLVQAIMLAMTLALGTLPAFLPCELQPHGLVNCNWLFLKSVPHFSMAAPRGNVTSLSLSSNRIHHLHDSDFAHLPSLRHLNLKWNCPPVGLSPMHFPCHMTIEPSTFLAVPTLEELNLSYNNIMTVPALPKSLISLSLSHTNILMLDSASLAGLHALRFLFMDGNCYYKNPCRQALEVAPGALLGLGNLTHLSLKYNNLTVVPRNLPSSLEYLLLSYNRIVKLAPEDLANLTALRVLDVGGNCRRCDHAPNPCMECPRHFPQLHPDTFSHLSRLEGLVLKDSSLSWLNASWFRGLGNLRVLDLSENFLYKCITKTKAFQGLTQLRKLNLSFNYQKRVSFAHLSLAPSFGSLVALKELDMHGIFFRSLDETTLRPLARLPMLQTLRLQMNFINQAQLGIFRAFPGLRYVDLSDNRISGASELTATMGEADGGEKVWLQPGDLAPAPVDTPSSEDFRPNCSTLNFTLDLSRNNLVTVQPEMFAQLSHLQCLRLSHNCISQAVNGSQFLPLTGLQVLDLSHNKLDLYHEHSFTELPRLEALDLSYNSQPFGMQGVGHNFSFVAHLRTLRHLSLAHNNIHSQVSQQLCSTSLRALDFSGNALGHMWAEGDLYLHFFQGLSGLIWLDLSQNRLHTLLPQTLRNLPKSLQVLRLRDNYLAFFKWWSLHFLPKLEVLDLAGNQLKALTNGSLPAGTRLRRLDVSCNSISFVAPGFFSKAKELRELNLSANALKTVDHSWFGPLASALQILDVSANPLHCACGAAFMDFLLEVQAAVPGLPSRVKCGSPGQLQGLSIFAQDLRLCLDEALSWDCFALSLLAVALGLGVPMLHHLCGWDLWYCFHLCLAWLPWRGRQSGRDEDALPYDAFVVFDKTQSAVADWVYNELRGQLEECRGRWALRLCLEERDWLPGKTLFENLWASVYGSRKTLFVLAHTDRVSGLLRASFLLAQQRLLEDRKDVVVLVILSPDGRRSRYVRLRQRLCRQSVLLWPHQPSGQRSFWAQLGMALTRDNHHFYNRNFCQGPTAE
Exocytosis inh: lytic granule exocytosis inhibition; hit rate 0.66% among 360,000; TALL-104 LAMP-1 surface exposure, flow cytometry; cells stimulated with thapsigargin and PMA; inhibition, % at 10 µM;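 active means inhibition above about 55%, limit read from the data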
NOD2 RIPK2 PPI: inhibitors of human NOD2-RIPK2 interaction. O43353. CHO BLA complementation NOD2-RIPK2, CCF4 ratio. inhibition, % at 4.98 µM. hit rate 0.38% among 360,000; in the data active means inhibition above about 21%
B2AR ag: agonists of human beta-2 adrenergic receptor inducing internalization; P07550; Am2.2-beta2AR cells, FAP receptor internalization, flow cytometry; response, % (concentration not given with the values); hit rate 0.43% among 340,000; AID 504454;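 active means response above a set limit, near 3 SD of response in nonfluorescent compounds, cut at about 42% in these data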
TLR4-MyD88 BLA: TLR4-MyD88 interaction inhibition in cells; O00206+Q99836; HeLa CL3-4 TLR4/MyD88 BLA complementation, FRET ratio; inhibition, % at 8.4 µM; hit rate 0.18% among 200,000; in the data active means inhibition above about 25%
Exocytosis CP01: blocks lytic granule exocytosis; inhibition, % at 10 µM; shares compounds with Exocytosis inh; hit rate 11% among 1,500; TALL-104 cells, LAMP-1 externalization, flow cytometry; stimulated with PMA plus thapsigargin; in the data active means inhibition above about 60%
Of the large screens only hits and unclear results are named; the others gave an inactive call (follow-up assays come after a bar, where shown). Rows were chosen to be rich in hits. Some 2% of all compounds tested hit in one or more screens of this group.

c1ccc(-c2sc3ccccc3c2-c2ccc(OCCN3CCCCC3)cc2)cc1	none (no result: TLR4-MyD88 BLA)
CC(C)NC(=O)C1C(c2ccc(C(F)(F)F)cc2)=Nc2ccccc2N1C(=O)c1cccc2ccccc12 (configuration not stated)	none (no result: TLR9-MyD88 block, B2AR ag, TLR4-MyD88 BLA)
CC1=C(C(=O)N(C(C)C)C(C)C)CC(CC(=O)NCc2cccs2)C(=O)N1CCCN1CCCC1=O (configuration not stated)	none (no result: TLR9-MyD88 block, B2AR ag, TLR4-MyD88 BLA)
O=C1Nc2ccccc2C12Nc1ccccc1-c1nc3ccccc3n12 (configuration not stated)	Exocytosis inh 56 | Exocytosis CP01 inactive
COc1ccc(OC)c(NC(=O)c2cc(-c3cc(Cl)ccc3O)n[nH]2)c1	Exocytosis inh 89.6 | Exocytosis CP01 inactive
CNc1snc(C)c1C(=O)OC(C)C(=O)Nc1ccc(F)cc1 (configuration not stated)	none (no result: TLR4-MyD88 BLA)
COc1ccc(-n2nnnc2C(c2ccnc3ccccc23)N2CCN(C/C=C/c3ccccc3)CC2)cc1 (configuration not stated)	none (no result: TLR9-MyD88 block, B2AR ag, TLR4-MyD88 BLA)
Oc1ccc(-c2c(-c3ccsc3)sc3ccccc23)cc1	Exocytosis inh 86.7 (no result: TLR4-MyD88 BLA) | Exocytosis CP01 inactive
O=C(Nc1cccc(-c2csc(Nc3cccc(C(F)(F)F)c3)n2)c1)c1ccccc1	Exocytosis inh 75.4 (no result: TLR4-MyD88 BLA) | Exocytosis CP01 inactive
CCC(C)[C@H]1CNC(=O)C(=O)N1CC1CCCCC1 (some centres not stated)	none (no result: TLR9-MyD88 block, B2AR ag, TLR4-MyD88 BLA)
Fc1cccc(-c2cncc(N3CCN(CCN4CCCC4)CC3)n2)c1	Exocytosis inh 59.1 (no result: TLR9-MyD88 block, B2AR ag, TLR4-MyD88 BLA) | Exocytosis CP01 inactive
Cc1ccc(-c2nc3c4ccccc4ccn3c2Cc2ccccc2C(F)(F)F)cc1	none (no result: TLR9-MyD88 block, B2AR ag, TLR4-MyD88 BLA)
CCOC(=O)C(C(=O)OCC)C(C(=O)OCC)N1CCOCC1 (configuration not stated)	Exocytosis inh 88 | Exocytosis CP01 inactive
CC1CC2(CCCCC2)Nc2ccc3ccccc3c21 (configuration not stated)	none
C[C@@H]1CN([C@@H](C)CO)C(=O)c2cc(NC(=O)Nc3ccc4c(c3)OCO4)ccc2O[C@H]1CN(C)S(=O)(=O)c1cn(C)cn1	Exocytosis inh 63.6 (no result: TLR4-MyD88 BLA) | Exocytosis CP01 inactive
COc1cccc(OC)c1C(=O)Oc1ccc2c(c1)O/C(=C\c1ccncc1)C2=O	Exocytosis inh 60.0 | Exocytosis CP01 inactive
CCCCCCCN1CCC(=O)N([C@H](CO)Cc2ccccc2)CC1	none (no result: TLR4-MyD88 BLA)
CCC1(C)CC(CCNS(=O)(=O)c2ccc(C)cc2)(c2ccc(C)cc2)CCO1 (configuration not stated)	Exocytosis inh 57.1 | Exocytosis CP01 inactive
COc1ccc(C(C(=O)Nc2c(C)cccc2C)N2CCN(C)CC2)cc1 (configuration not stated)	none (no result: TLR9-MyD88 block, B2AR ag, TLR4-MyD88 BLA)
CCOc1ccc(C(=O)CCN2CCCCC2)cc1	Exocytosis inh 93 | Exocytosis CP01 inactive
CCN1CCN(c2ccc(NC(=O)COc3ccccc3Cl)cc2)CC1	none
O=C(Nc1ccc(-c2nc3ccccc3[nH]2)cc1)c1ccccc1NS(=O)(=O)c1ccc(F)cc1	Exocytosis inh 68 | Exocytosis CP01 inactive
Cc1ccc(NC(=O)CCCSc2nc3ccccc3[nH]2)cc1	none
COc1cc(NC(=O)c2cccs2)c(OC)cc1NC(=O)CCC(=O)Nc1cccc2ncccc12	Exocytosis inh 60.3 | Exocytosis CP01 inactive
Nc1c(Cl)cc(C(=O)NC2CC2)cc1Cl	none (no result: TLR4-MyD88 BLA)
COc1ccc(-c2cc(=O)[nH][nH]2)cc1	none
C=C(C)CCC(C)N1CCC(n2nccc2NC(=O)CCOc2ccccc2)CC1 (configuration not stated)	none (no result: TLR4-MyD88 BLA)
COC(=O)c1sccc1NC(=S)Nc1ccc(F)cc1F	Exocytosis inh 60.0 | Exocytosis CP01 inactive
COCCCn1c(SCc2ccccc2)nc2cc(OC)c(OC)cc2c1=N	Exocytosis inh 84 | Exocytosis CP01 inactive
Cc1cc(C)nc(/N=C(\N)Nc2cccc(OCc3ccccc3)c2)n1	Exocytosis inh 85 (no result: TLR4-MyD88 BLA) | Exocytosis CP01 inactive
COc1cccc(-c2cnc3c(NC=O)cc(-c4cc(C)c(O)c(C)c4)cn23)c1	Exocytosis inh 62.9 (no result: TLR9-MyD88 block, B2AR ag, TLR4-MyD88 BLA) | Exocytosis CP01 inactive
Cc1ccc(N2CCN(C(C(=O)Nc3c(C)cccc3C)c3cccc(F)c3)CC2)cc1 (configuration not stated)	none (no result: TLR9-MyD88 block, B2AR ag, TLR4-MyD88 BLA)
CC(=O)Nc1cccc(-c2ccnc3c2CC(C(=O)Nc2ccc(C(C)C)cc2)O3)c1 (configuration not stated)	none (no result: TLR9-MyD88 block, B2AR ag, TLR4-MyD88 BLA)
Cc1ccc(-c2noc(COc3ccccc3C)n2)cc1	none
CCCCN1C(=O)C(CC(=O)NCCN2CCOCC2)CC(C(=O)N(C(C)C)C(C)C)=C1C (configuration not stated)	none (no result: B2AR ag, TLR4-MyD88 BLA)
C=CCn1c(SCC(C)=O)nc2scc(-c3ccc(C)o3)c2c1=O	Exocytosis inh 85.1 (no result: TLR4-MyD88 BLA) | Exocytosis CP01 inactive
CCn1c2ccccc2c2cc(NC(=O)c3ccc(=O)oc3)ccc21	Exocytosis inh 78 (no result: TLR9-MyD88 block, TLR4-MyD88 BLA) | Exocytosis CP01 inactive
CN(C)C(=O)c1c2c(nc3ccccc13)CCCC2	Exocytosis inh 107.4 | Exocytosis CP01 inactive
COc1ccc(-c2oc3ncnc(NCCCN4CCOCC4)c3c2-c2ccc(OC)cc2)cc1	Exocytosis inh 63 | Exocytosis CP01 inactive
NC(COCc1ccccc1)c1csc(Nc2ccc(C(=O)c3ccccc3)cc2)n1 (configuration not stated)	none (no result: TLR9-MyD88 block, B2AR ag, TLR4-MyD88 BLA)
O=C1NC(Cc2ccccc2)c2nc3ccc(F)cc3c(=O)n2-c2cc3ccccc3cc21 (configuration not stated)	none (no result: B2AR ag, TLR4-MyD88 BLA)
COc1ccccc1S(=O)(=O)N(C)C[C@@H]1OCc2cnnn2CCCC(=O)N([C@@H](C)CO)C[C@@H]1C	none (no result: B2AR ag, TLR4-MyD88 BLA)
CCN(CC)c1nc(C=Cc2ccc(N(C)C)cc2)c2nccnc2n1	Exocytosis inh 73 (no result: B2AR ag, TLR4-MyD88 BLA) | Exocytosis CP01 inactive
CC(C)CCNC(=O)c1cc(S(=O)(=O)N2CCC3(CC2)OCCO3)ccc1F	none (no result: B2AR ag, TLR4-MyD88 BLA)
O=C(NN=Cc1ccc2c(c1)CCN2)c1cccs1	none (no result: B2AR ag, TLR4-MyD88 BLA)
Clc1ccc(CNC2CCN(Cc3ccccc3)CC2)cc1	Exocytosis inh 67 (no result: TLR4-MyD88 BLA) | Exocytosis CP01 inactive
CCn1c2ccccc2c2cc(NC(=O)CSc3nnc(-c4ccccc4)o3)ccc21	Exocytosis inh 87 | Exocytosis CP01 inactive
CC(O)C1CCC2C3CCC4CC(O)CCC4(C)C3C(=O)CC12C (configuration not stated)	none (no result: TLR4-MyD88 BLA)
O=C(COc1ccc2c3c(c(=O)oc2c1)CCCC3)NCCCn1ccnc1	none (no result: TLR4-MyD88 BLA)
CC(C)Oc1ccc(C(=O)CCN2CCCCC2)cc1	Exocytosis inh 95 | Exocytosis CP01 inactive
